Holding throughout (conditions): mRNA level, 48 h; actives raise or lower the signal
Read-out in assay [1]: growth arrest and DNA damage 45 (GADD45A), GADD45A (gene 1647)
In words: LTEA_HepaRG_GADD45A: Life Technologies and Expression Analysis (LTEA) Assay for growth arrest and DNA damage 45 (GADD45A) using HepaRG (AID 2283458). Put shortly: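 GADD45A expression was measured by TaqMan qRT-PCR against three housekeeping genes (ACTB, GAPDH, POLR2A) after 48 h treatment of HepaRG cells. Eight-point half-log series up to 100 uM in 0.5% DMSO, run in duplicate.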

Read-out in assay [2]: Forkhead box O3 (FOXO3), FOXO3 (gene 2309)
In words: LTEA_HepaRG_FOXO3: Life Technologies and Expression Analysis (LTEA) Assay for Forkhead box O3 (FOXO3) using HepaRG (AID 2283459). An outline of the steps: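 FOXO3 transcript measured by qRT-PCR (normalized to ACTB, GAPDH, POLR2A) after 48 h exposure of HepaRG cells in serum-free induction medium. Duplicates, eight half-log concentrations up to 100 uM, 0.5% DMSO; gain or loss fitted against DMSO.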

Read-out in assay [3]: ABC Transporter (ABCB1), ABCB1 (gene 5243)
In words: LTEA_HepaRG_ABCB1: Life Technologies and Expression Analysis (LTEA) Assay for ABC Transporter (ABCB1) using HepaRG (AID 2283460). Put shortly: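 ABCB1 transcript level measured by TaqMan qRT-PCR against three housekeeping genes after 48 h chemical exposure of differentiated HepaRG cells. Top concentration 100 uM, half-log steps, eight points, 0.5% DMSO vehicle; bidirectional fit relative to DMSO.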

Read-out in assay [4]: growth arrest and DNA damage 45 (GADD45B), GADD45B (gene 4616)
In words: LTEA_HepaRG_GADD45B: Life Technologies and Expression Analysis (LTEA) Assay for growth arrest and DNA damage 45 (GADD45B) using HepaRG (AID 2283461). An outline of the steps: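 Values are bidirectional concentration-response fits against 0.5% DMSO controls. Underlying data: qRT-PCR mRNA levels in human HepaRG liver cells treated 48 h in serum-free induction medium, eight concentrations topping at 100 uM.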

Read-out in assay [5]: ABC Transporter (ABCC3), ABCC3 (gene 8714)
Kind of assay: LTEA_HepaRG_ABCC3: Life Technologies and Expression Analysis (LTEA) Assay for ABC Transporter (ABCC3) using HepaRG (AID 2283462). Put shortly: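 Differentiated HepaRG liver cells receive test chemicals at eight concentrations (max 100 uM) for 48 h. Expression of ABCC3 is quantified by qRT-PCR against ACTB, GAPDH and POLR2A, and activity is fitted in both directions against the DMSO control.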

Read-out in assay [6]: ABC Transporter (ABCB11), ABCB11 (gene 8647)
Kind of assay: LTEA_HepaRG_ABCB11: Life Technologies and Expression Analysis (LTEA) Assay for ABC Transporter (ABCB11) using HepaRG (AID 2283463). Put shortly:
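ABCB11 transcript levels quantified by TaqMan qRT-PCR against three housekeeping genes after 48 h chemical exposure of HepaRG cultures. Concentrations up to 100 uM in half-log steps, 0.5% DMSO vehicle; both induction and suppression scored.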

Read-out in assay [7]: ABC Transporter (ABCC2), ABCC2 (gene 1244)
In words: LTEA_HepaRG_ABCC2: Life Technologies and Expression Analysis (LTEA) Assay for ABC Transporter (ABCC2) using HepaRG (AID 2283464). An outline of the steps: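 Gene expression of ABCC2 was determined by qRT-PCR in HepaRG cells exposed 48 h to chemicals (highest 100 uM, half-log dilutions). Activity was fitted in both directions relative to 0.5% DMSO vehicle.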

Read-out in assay [8]: Broad substrate specificity ATP-binding cassette transporter ABCG2 (Homo sapiens) (UniProt Q9UNQ0)
In words: LTEA_HepaRG_ABCG2: Life Technologies and Expression Analysis (LTEA) Assay for ABC Transporter (ABCG2) using HepaRG (AID 2283465). An outline of the steps: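 ABCG2 transcript was quantified by TaqMan qRT-PCR against three housekeeping genes in HepaRG cells. Cells were treated in duplicate for 48 h across an 8-point half-log series up to 100 uM, with 0.5% DMSO vehicle. Gain or loss versus DMSO was fit.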

Read-out in assay [9]: Peroxisomal acyl-coenzyme A oxidase 1 (ACOX1) gene, ACOX1 (gene 51)
In words: LTEA_HepaRG_ACOX1: Life Technologies and Expression Analysis (LTEA) Assay for Peroxisomal acyl-coenzyme A oxidase 1 (ACOX1) gene using HepaRG (AID 2283467). Put shortly:
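ACOX1 transcript levels were quantified by TaqMan qRT-PCR against three housekeeping genes after 48 h chemical exposure of differentiated human HepaRG cells. Exposure used eight half-log steps topping at 100 uM, 0.5% DMSO vehicle, in duplicate. Bidirectional curve fits were made relative to DMSO.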

Read-out in assay [10]: Alkaline Phosphatase, Placental (ALPP) gene, ALPP (gene 250)
Kind of assay: LTEA_HepaRG_ALPP: Life Technologies and Expression Analysis (LTEA) Assay for Alkaline Phosphatase, Placental (ALPP) gene using HepaRG (AID 2283468). Put shortly:
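Expression of ALPP was quantified by qRT-PCR against three housekeeping genes in human HepaRG cultures treated for 48 h with an eight-point concentration series up to 100 uM. Activity in either direction was fitted relative to 0.5% DMSO.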

Read-out in assay [11]: Bcl-2 (BAD) gene, BAD (gene 572)
In words: LTEA_HepaRG_BAD: Life Technologies and Expression Analysis (LTEA) Assay for Bcl-2 (BAD) gene using HepaRG (AID 2283469). Put shortly:
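Read-out: qRT-PCR of BAD mRNA, normalized to three housekeeping genes. Human HepaRG cultures got 48 h chemical exposure in 0.5% DMSO, duplicate eight-point half-log series topping at 100 uM. Gain or loss of signal fitted versus DMSO vehicle.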

Read-out in assay [12]: Bcl-2 (BAX) gene, BAX (gene 581)
In words: LTEA_HepaRG_BAX: Life Technologies and Expression Analysis (LTEA) Assay for Bcl-2 (BAX) gene using HepaRG (AID 2283470). An outline of the steps:
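Gene expression measured by Fluidigm qRT-PCR with three housekeeping genes for normalisation. HepaRG cells, plated 48 h beforehand, treated 48 h at up to 100 uM (8-point, half-log) in 0.5% DMSO. Bidirectional fitting versus DMSO.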

Read-out in assay [13]: adenosine kinase (ADK) gene, ADK (gene 132)
Kind of assay: LTEA_HepaRG_ADK: Life Technologies and Expression Analysis (LTEA) Assay for adenosine kinase (ADK) gene using HepaRG (AID 2283471). An outline of the steps: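 ADK expression quantified by qRT-PCR, normalised to three housekeeping genes, after 48 h exposure of HepaRG cells to eight concentrations (top 100 uM, half-log steps, duplicate, 0.5% DMSO). Up- or down-regulation fitted relative to vehicle.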

Read-out in assay [14]: Alpha-fetoprotein (AFP) gene, AFP (gene 174)
Kind of assay: LTEA_HepaRG_AFP: Life Technologies and Expression Analysis (LTEA) Assay for Alpha-fetoprotein (AFP) gene using HepaRG (AID 2283472). Put shortly:
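AFP transcript measured by TaqMan qRT-PCR with three housekeeping genes for normalization, after 48 h chemical treatment of HepaRG cells (top 100 uM, half-log steps, 0.5% DMSO). Gain or loss fitted against vehicle.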

Read-out in assay [15]: BCL2L11 (gene 10018)
In words: LTEA_HepaRG_BCL2L11: Life Technologies and Expression Analysis (LTEA) Assay for Bcl-2 (BCL2L11) gene using HepaRG (AID 2283473). An outline of the steps:
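Cells were plated, cultured 48 h, switched to serum-free induction medium, then dosed in duplicate for 48 h at eight half-log concentrations up to 100 uM. Lysates underwent RNA isolation and TaqMan qRT-PCR; gain or loss versus DMSO was fitted.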

Read-out in assay [16]: Apolipoprotein A-V (APOA5) gene, APOA5 (gene 116519)
In words: LTEA_HepaRG_APOA5: Life Technologies and Expression Analysis (LTEA) Assay for Apolipoprotein A-V (APOA5) gene using HepaRG (AID 2283474). Put shortly: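 Human liver HepaRG cells are treated 48 h with test chemicals (100 uM top, half-log dilutions, 0.5% DMSO). APOA5 mRNA induction or loss is measured by qRT-PCR relative to vehicle.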

Read-out in assay [17]: Apoptosis regulator Bcl-2 (Homo sapiens) (UniProt P10415)
Kind of assay: LTEA_HepaRG_BCL2: Life Technologies and Expression Analysis (LTEA) Assay for Bcl-2 gene using HepaRG (AID 2283475). Put shortly:
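qRT-PCR of BCL2 transcript, normalized to three housekeeping genes (ACTB, GAPDH, POLR2A), after 48 h chemical exposure of HepaRG cells; concentrations top 100 uM with half-log dilutions, 0.5% DMSO vehicle, duplicates; changes up or down fitted relative to vehicle.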

Read-out in assay [18]: Bcl-2 (BID) gene, BID (gene 637)
Kind of assay: LTEA_HepaRG_BID: Life Technologies and Expression Analysis (LTEA) Assay for Bcl-2 (BID) gene using HepaRG (AID 2283476). Put shortly: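 Duplicate 48 h treatments of HepaRG cells in serum-free induction medium spanned 100 uM downward in half-log steps, 0.5% DMSO. Transcript change quantified by qRT-PCR against three housekeeping genes, fitted up or down versus DMSO.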

Read-out in assay [19]: Caspase-3 (Homo sapiens) (UniProt P42574)
In words: LTEA_HepaRG_CASP3: Life Technologies and Expression Analysis (LTEA) Assay for cysteine-aspartic acid protease (CASP3) using HepaRG (AID 2283477). An outline of the steps:
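In HepaRG liver cells dosed for 48 h at up to 100 uM (eight-point, duplicate), CASP3 expression changes are scored by qRT-PCR. Activity is fitted in both directions with 0.5% DMSO as baseline.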

Read-out in assay [20]: ATP-citrate lyase (ACLY), ACLY (gene 47)
Kind of assay: LTEA_HepaRG_ACLY: Life Technologies and Expression Analysis (LTEA) Assay for ATP-citrate lyase (ACLY) using HepaRG (AID 2283466). Put shortly:
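ACLY mRNA quantified by qRT-PCR on Fluidigm arrays against three housekeeping genes, after 48 h chemical treatment of HepaRG cells (top concentration 100 uM, half-log steps, 0.5% DMSO vehicle). Up- or down-regulation fitted relative to DMSO.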

Active and inactive are the calls of the source. Rule for the calls: active = hit-call score of the fitted dose curve at least 0.9, where 1 is the maximum; inactive = score below 0.9.

Chain of Apoptosis regulator Bcl-2 (Homo sapiens) (P10415 whole entry, looked up): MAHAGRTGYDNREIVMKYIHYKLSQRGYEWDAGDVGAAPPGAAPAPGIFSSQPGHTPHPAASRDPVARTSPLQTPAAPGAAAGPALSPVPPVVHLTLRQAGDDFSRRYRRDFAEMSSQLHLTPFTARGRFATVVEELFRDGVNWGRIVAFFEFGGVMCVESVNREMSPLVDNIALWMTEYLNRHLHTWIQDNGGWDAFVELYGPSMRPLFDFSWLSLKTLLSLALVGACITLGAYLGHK
Chain of Caspase-3 (Homo sapiens) (P42574 whole entry, looked up): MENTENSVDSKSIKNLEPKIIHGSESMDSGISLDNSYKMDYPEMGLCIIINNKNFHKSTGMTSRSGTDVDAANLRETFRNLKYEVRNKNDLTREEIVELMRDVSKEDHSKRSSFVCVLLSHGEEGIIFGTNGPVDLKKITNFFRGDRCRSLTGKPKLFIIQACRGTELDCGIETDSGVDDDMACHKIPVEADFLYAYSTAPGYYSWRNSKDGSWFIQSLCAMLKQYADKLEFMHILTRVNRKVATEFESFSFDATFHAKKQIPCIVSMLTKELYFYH
Chain of Broad substrate specificity ATP-binding cassette transporter ABCG2 (Homo sapiens) (Q9UNQ0 whole entry, looked up): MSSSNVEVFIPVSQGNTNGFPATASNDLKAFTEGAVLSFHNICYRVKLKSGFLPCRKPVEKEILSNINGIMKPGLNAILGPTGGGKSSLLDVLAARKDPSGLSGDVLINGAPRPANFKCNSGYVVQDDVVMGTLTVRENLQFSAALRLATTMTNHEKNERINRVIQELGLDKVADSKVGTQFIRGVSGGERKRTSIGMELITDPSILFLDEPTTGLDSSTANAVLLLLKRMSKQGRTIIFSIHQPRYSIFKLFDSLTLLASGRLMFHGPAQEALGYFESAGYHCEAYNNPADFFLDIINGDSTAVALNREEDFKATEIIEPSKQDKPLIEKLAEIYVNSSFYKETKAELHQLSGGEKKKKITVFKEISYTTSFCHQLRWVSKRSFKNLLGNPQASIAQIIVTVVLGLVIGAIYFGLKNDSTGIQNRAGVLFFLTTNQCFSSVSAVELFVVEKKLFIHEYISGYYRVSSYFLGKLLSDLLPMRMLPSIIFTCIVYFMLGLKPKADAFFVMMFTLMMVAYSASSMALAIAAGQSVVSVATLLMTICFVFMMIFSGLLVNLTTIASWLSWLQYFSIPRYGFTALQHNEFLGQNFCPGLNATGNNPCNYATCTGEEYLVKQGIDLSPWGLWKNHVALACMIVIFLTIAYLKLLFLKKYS

Take `Cc1ncc([C@@H](CCCCCCc2ccc3c(n2)NCCC3)CC(=O)O)cn1`: the molecule was called inactive in assay [1], in assay [2], in assay [3], in assay [4], in assay [5] and in assay [6]. In addition, the call in assay [7], in assay [8], in assay [9], in [10], in assay [11] and in assay [12] was inactive. In addition, the call in [13], in [14], in assay [15], in [16], in assay [17] and in [18] was inactive. For the same molecule, the molecule was classed as inactive in assay [19].

One may read the AC50 as the midpoint of the concentration-response curve, whichever way the signal moves. In the case of `c1ccc(C(O[C@@H]2CCCN(CCc3ccc4c(c3)OCO4)C2)c2ccccc2)cc1`, the AC50 in assay [1] is 89.2 µM (active); in assay [2] it was 10.2 µM (active); in assay [3], 83.9 µM (active); in assay [4], 81.1 µM (active); in assay [5] it was 30.1 µM (active); in assay [6], 76.8 µM (active). The AC50 was 79.7 µM (active) in [7]; 75.9 µM (active) in assay [9]; 68.5 µM (active) in assay [10]; 80.1 µM (active) in assay [12]; 90.7 µM (active) in [13]; 73.2 µM (active) in assay [17]. In assay [18], the AC50 was 91 µM (active). For the same molecule, the molecule was called inactive in assay [8], in assay [11], in [14], in [15] and in assay [16].

Regarding `CCCCCCCCCCCCCCO`, the molecule was called inactive in assay [1], in assay [2], in assay [3], in assay [4], in assay [5] and in assay [6]. Also, the outcome in [7], in assay [8], in [20], in assay [9], in assay [10] and in assay [11] was inactive. Further, the result in assay [12], in assay [13], in assay [14], in [15], in [16] and in assay [17] was inactive. The molecule was called inactive in [18].

As for `CCCC(CCC)C(=O)O`, the result in assay [1], in assay [2], in assay [3], in [4], in [5] and in assay [6] was inactive. The molecule was classed as inactive in assay [7], in assay [8], in assay [9], in assay [10], in assay [11] and in [12]. The result in [13], in assay [14], in [15], in [16], in assay [17] and in [18] was inactive. Moreover, the call in assay [19] was inactive.

Regarding `c1ccc2cc3ccccc3cc2c1`, the result in assay [1], in assay [2], in assay [3], in [4], in assay [5] and in assay [7] was inactive. Besides, the molecule was called inactive in [8], in assay [9], in assay [10], in assay [11], in assay [12] and in assay [13]. For the same molecule, the result in assay [14], in assay [15], in assay [16], in assay [17] and in [18] was inactive. In assay [6], the AC50 was 71.7 µM (active).

For the molecule `COc1cc(C(C)C)c2c(c1)S(=O)(=O)N(COc1cc(=O)n3cccc(OCCN4CCCCC4)c3n1)C2=O`, the molecule was called inactive in assay [1], in assay [4], in assay [11], in [12], in assay [15] and in [18]. For the same molecule, the call in assay [19] was inactive. Moreover, the AC50 in assay [2] was 19.4 µM (active); in assay [3], 21.3 µM (active); in [5], 22.1 µM (active); in assay [6] it was 17.5 µM (active); in assay [7], 22.3 µM (active); in assay [8], 20.9 µM (active). In addition, the half-maximal activity concentration (AC50) was 19.8 µM (active) in assay [9]; 6.3 µM (active) in assay [10]; 22 µM (active) in assay [13]; 19.5 µM (active) in assay [14]; 22.6 µM (active) in assay [16]; 22.1 µM (active) in assay [17].

(Values after PubChem BioAssay (EPA / NIEHS).)
